Sampled rows, rich in hits. Any-hit rate of the full collection: about 9.5%.
SARS PLpro yeast – inhibitors of SARS-CoV papain-like protease in yeast; S. cerevisiae expressing SARS-CoV PLpro, growth rescue; Potency, µM (titrated, usually from 32.9 µM), without a hit: top-dose activity, positive = growth rescue, hits mostly activators; 0.19% of 330,000 active; AID 485353; further: 0% is about no effect; nearly all actives have a fitted effect of over 55% in size
RE007 growth inh – less growth of the S. pombe RE007 Vpr strain; S. pombe RE007 Vpr strain, BacTiter-Glo ATP luminescence, 24 h; Potency, µM (titrated, usually from 92.2 µM), for inactives: at the highest dose activity change, negative = less growth, most hits filed as inhibitors; 0.21% of 360,000 active; active means well fitted falling curve with a large enough effect; inconclusive means small, poorly fitted or top-dose-only effect; inactive means no such curve, though single readings can be large or run the other way; further: on the % scale 0 is the no-effect control and ±100 the full control effect; nearly all actives have a fitted effect of over 50% in size
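Fission yeast strain RE007, carrying one chromosomally integrated HIV-1 vpr copy, was seeded at OD 0.01 in PMG+AL medium with 23 nL pinned compound. After 24 h at 30 °C and 99% humidity, viability was read by BacTiter-Glo luminescence.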
Pf growth 96h – inhibits malaria parasite growth, 96 h; P. falciparum luciferase reporter growth, 96 h; Potency, µM (top dose mostly 28.7 µM), without a hit: at the highest dose activity change, negative = inhibition, usual class: inhibitors; 6.9% of 320,000 active; AID 504834; active means well fitted inhibition curve with a large enough effect; inconclusive means small, poorly fitted or top-dose-only effect, or another doubt; inactive means no such curve, though single readings can be large or run the other way; further: on the % scale 0 is the no-effect control and ±100 the full control effect
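P. falciparum expressing integrated firefly luciferase, in erythrocytes at 2% hematocrit, 0.05% parasitemia, incubated with compounds 96 h at 37 C, 5% CO2. Growth inhibition read as loss of luminescence; two-generation exposure targets delayed-death apicoplast inhibitors.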
Pf growth 48h – inhibits P. falciparum growth in the first generation, 48 h; 5.9% of 310,000 active; P. falciparum luciferase growth in erythrocytes, 48 h; Potency, µM (series often up to 28.7 µM), inactives show at the top dose activity change, negative = inhibition, usual class: inhibitors; AID 504832; active means well fitted inhibition curve with a large enough effect; inconclusive means small, poorly fitted or top-dose-only effect, or another doubt; inactive means no such curve, though single readings can be large or run the other way; further: on the % scale 0 is the no-effect control and ±100 the full control effect
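Here the parasites carry a stable luciferase gene and grow inside erythrocytes in Albumax-based RPMI medium with compound for one erythrocytic cycle. Activity is scored as loss of luminescent signal.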
NS1 function inh – influenza NS1 inhibition. Potency, µM (series often up to 46.1 µM), without a hit: at the top dose activity, positive = more growth. 0.4% of 270,000 active. AID 2326; further: actives are rising curves; nearly all actives have a fitted effect of over 50% in size
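Read-out: OD600 growth recovery of NS1-expressing budding yeast. Cells grown overnight at 30C in -URA glucose medium, washed, resuspended and diluted 1:100 in 2% galactose assay medium, pH 6.0. Same strain lacking NS1 served as positive control.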
Active calls of the source: *; [ ] = dose if it differs, or a comment. Unless noted, the call rests on the fitted dose curve. Potency means the concentration at half of the fitted maximal effect.

How did CCN(CC)CCn1c(=N)n(CC(O)COc2cccc(C)c2)c2ccccc21 (stereo not given) do in these assays?
SARS PLpro yeast: 1%; RE007 growth inh: -23%; Pf growth 96h: 34%; Pf growth 48h: inconclusive

How did COc1ccc(-n2c(-c3ccc(Br)cc3)c[n+]3c2CCCCC3)cc1 do in these assays?
SARS PLpro yeast: 0%; RE007 growth inh: -3%; Pf growth 96h: 0.59µM*; Pf growth 48h: 1µM*

Results for N#Cc1cc(C(=O)c2cc(Br)ccc2O)cn(C2CCCCC2)c1=O ?
SARS PLpro yeast: 7%; RE007 growth inh: 5%; Pf growth 96h: 1µM*; Pf growth 48h: 1.5µM*; NS1 function inh: 12%

How did O=[N+]([O-])c1ccc2c(N=Nc3ccc4ccccc4c3O)c(O)cc(S(=O)(=O)O)c2c1 do in these assays?
NS1 function inh: -4%

Results for Cc1ccc2oc(=O)c(/C=C(\O)c3sc(C)nc3C)nc2c1 ?
SARS PLpro yeast: 9%; RE007 growth inh: -12%; Pf growth 96h: 10µM*; Pf growth 48h: inconclusive; NS1 function inh: 8%

What do the screens show for `Nc1nc(-c2ccccn2)nc(N)c1Cc1ccc(Cl)cc1Cl`?
SARS PLpro yeast: 22%; RE007 growth inh: inconclusive; Pf growth 96h: 1.3µM*; Pf growth 48h: 1.9µM*

How did CCCSc1cc(N2CCOCC2)nc(-c2ccccc2Cl)n1 do in these assays?
SARS PLpro yeast: -21%; RE007 growth inh: -10%; Pf growth 96h: 12µM*; NS1 function inh: -80%

How did COc1ccc(S(=O)Cc2ccc(C(=O)NC3CC3)o2)cc1 (stereo not given) do in these assays?
SARS PLpro yeast: 2%; RE007 growth inh: 22%; Pf growth 96h: -5%; Pf growth 48h: 11%; NS1 function inh: -4%

Results for COc1ccc2nc(NCN3C(=O)c4ccccc4C3=O)sc2c1 ?
NS1 function inh: -4%

What do the screens show for `Cc1ccc(NC(=O)Cn2nnc(-c3ccccc3NC(=O)c3cccs3)n2)cc1`?
SARS PLpro yeast: -4%; RE007 growth inh: -7%; Pf growth 48h: 13µM*; NS1 function inh: 3%

What do the screens show for `COc1cc(CCC(=O)Nc2cc(Cl)ccc2N2CCN(C)CC2)cc(OC)c1OC`?
SARS PLpro yeast: 8%; RE007 growth inh: -6%; Pf growth 48h: 12µM*; NS1 function inh: -1%

How did CCN(CC)CCn1c(=N)n(CC(O)c2ccc(OC)c(OC)c2)c2ccccc21 (stereo not given) do in these assays?
SARS PLpro yeast: 0%; RE007 growth inh: 11%; Pf growth 96h: 4%; Pf growth 48h: 9.3µM*; NS1 function inh: 0%

Results for Cc1noc(C)c1C(=O)Nc1nccs1 ?
SARS PLpro yeast: 19%; RE007 growth inh: 0%; Pf growth 96h: 18%; Pf growth 48h: 13%; NS1 function inh: 5%

Results for Cc1occc1-c1nnc(SCC(=O)NCCc2ccccc2)o1 ?
SARS PLpro yeast: -1%; RE007 growth inh: 11%; Pf growth 96h: 37%; Pf growth 48h: 251%; NS1 function inh: 0%

What do the screens show for `COc1ccc(N2CCN(c3ncnc4scc(-c5ccccc5)c34)CC2)cc1`?
SARS PLpro yeast: -5%; RE007 growth inh: -1%; Pf growth 96h: inconclusive; Pf growth 48h: 9.3µM*; NS1 function inh: 16%

How did CCN(CC)CC[n+]1ccc2c(C)c3[nH]c4ccccc4c3c(C)c2c1 do in these assays?
NS1 function inh: -10%

Results for CCOC(=O)CSc1nc2nc(C)cc(C)n2n1 ?
SARS PLpro yeast: 1%; RE007 growth inh: 1%; Pf growth 96h: 40%; Pf growth 48h: 5%; NS1 function inh: 9%

Results for Cc1cc(C)c(NC(=O)/C=C\C(=O)O)c([N+](=O)[O-])c1 ?
SARS PLpro yeast: -28%; RE007 growth inh: 32µM*; Pf growth 96h: 7%; NS1 function inh: -5%

What do the screens show for `Cc1cccc(NS(=O)(=O)c2ccc(C(=O)N3CCCCCC3)cc2)c1C`?
SARS PLpro yeast: -3%; RE007 growth inh: -5%; Pf growth 96h: -19%; Pf growth 48h: inconclusive
